About 410 targets per protein were measured; listed, in parts, are those with the strongest signals and a random draw of the rest.
Assays:
Experiment in all cases: glycan array binding signal (z-score within array); higher = stronger binding
Settings in all cases: glycan notation: IUPAC condensed, linker removed
[1] = biological target: GlcNAc(b1-3)[GlcNAc(b1-6)]GalNAc
In short: (§1)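 From the Consortium for Functional Glycomics database, 3228 arrays were curated, keeping only those whose protein sequence was available. Binding is given as a within-array Z-score averaged across arrays sharing a protein sequence and across linkers. Negative Z-scores can be read as non-binding.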

[2] = biological target: GlcNAc(b1-6)Gal(b1-4)GlcNAc
In short: as §1

Kdn(a2-3)Gal(b1-3)GalNAc = biological target: Kdn(a2-3)Gal(b1-3)GalNAc
In short: as §1

Kdn(a2-3)Gal(b1-4)GlcNAc = biological target: Kdn(a2-3)Gal(b1-4)GlcNAc
In short: as §1

[3] = biological target: Man(a1-2)Man(a1-3)[Man(a1-6)]Man(a1-6)[Man(a1-2)Man(a1-3)]Man(b1-4)GlcNAc(b1-4)GlcNAc
In short: as §1

Neu5Ac(a2-3)Gal = biological target: Neu5Ac(a2-3)Gal
In short: as §1

[4] = biological target: Neu5Ac(a2-3)Gal(b1-3)GlcNAc(b1-2)Man(a1-3)[Neu5Ac(a2-3)Gal(b1-3)GlcNAc(b1-2)Man(a1-6)]Man(b1-4)GlcNAc(b1-4)GlcNAc
In short: as §1

[5] = biological target: Neu5Ac(a2-3)Gal(b1-3)GlcNAc(b1-3)Gal(b1-3)GlcNAc
In short: as §1

[6] = biological target: Neu5Ac(a2-3)Gal(b1-3)[Fuc(a1-4)]GlcNAc
In short: as §1

[7] = biological target: Neu5Ac(a2-3)Gal(b1-4)GlcNAc(b1-2)Man
In short: as §1

[8] = biological target: Neu5Ac(a2-3)Gal(b1-4)GlcNAc(b1-2)[Neu5Ac(a2-3)Gal(b1-4)GlcNAc(b1-4)]Man(a1-3)[GlcNAc(b1-4)][Neu5Ac(a2-3)Gal(b1-4)GlcNAc(b1-2)[Neu5Ac(a2-3)Gal(b1-4)GlcNAc(b1-6)]Man(a1-6)]Man(b1-4)GlcNAc(b1-4)GlcNAc
In short: as §1

[9] = biological target: Neu5Ac(a2-3)Gal(b1-4)GlcNAc(b1-3)Gal(b1-3)GlcNAc
In short: as §1

[10] = biological target: Neu5Ac(a2-3)Gal(b1-4)GlcNAc(b1-3)Gal(b1-4)GlcNAc
In short: as §1

[11] = biological target: Neu5Ac(a2-3)Gal(b1-4)GlcNAc(b1-3)Gal(b1-4)[Fuc(a1-3)]GlcNAc
In short: as §1

[12] = biological target: Neu5Ac(a2-3)Gal(b1-4)GlcNAc6S
In short: as §1

[13] = biological target: Neu5Ac(a2-3)Gal(b1-4)[Fuc(a1-3)]GlcNAc
In short: as §1

[14] = biological target: Neu5Ac(a2-3)GalNAc(b1-4)GlcNAc
In short: as §1

[15] = biological target: Neu5Ac(a2-6)Gal(b1-4)GlcNAc
In short: as §1

[16] = biological target: Neu5Ac(a2-6)Gal(b1-4)GlcNAc(b1-2)Man(a1-3)[Neu5Ac(a2-3)Gal(b1-4)GlcNAc(b1-2)Man(a1-6)]Man(b1-4)GlcNAc(b1-4)GlcNAc
In short: as §1

[17] = biological target: Neu5Ac(a2-6)Gal(b1-4)GlcNAc(b1-3)Gal(b1-3)GlcNAc
In short: as §1

[18] = biological target: Neu5Ac(a2-6)Gal(b1-4)GlcNAc(b1-3)Gal(b1-4)GlcNAc(b1-3)Gal(b1-4)GlcNAc(b1-2)Man(a1-3)[Neu5Ac(a2-6)Gal(b1-4)GlcNAc(b1-3)Gal(b1-4)GlcNAc(b1-3)Gal(b1-4)GlcNAc(b1-2)Man(a1-6)]GalNAc
In short: as §1

[19] = biological target: Neu5Ac(a2-6)GlcNAc(b1-4)GlcNAc(b1-4)GlcNAc
In short: as §1

Neu5Ac(a2-8)Neu5Ac = biological target: Neu5Ac(a2-8)Neu5Ac
In short: as §1

[20] = biological target: Neu5Ac(a2-8)Neu5Ac(a2-8)Neu5Ac
In short: as §1

[21] = biological target: Fuc(a1-2)Gal(b1-4)GlcNAc(b1-3)Gal(b1-4)GlcNAc
In short: as §1

[22] = biological target: Fuc(a1-2)Gal(b1-4)GlcNAc(b1-3)[Fuc(a1-2)Gal(b1-4)GlcNAc(b1-6)]GalNAc
In short: as §1

[23] = biological target: Fuc(a1-2)Gal(b1-4)[Fuc(a1-3)]GlcNAc(b1-2)Man(a1-3)[Fuc(a1-2)Gal(b1-4)[Fuc(a1-3)]GlcNAc(b1-2)Man(a1-6)]Man(b1-4)GlcNAc(b1-4)GlcNAc
In short: as §1

[24] = biological target: Fuc(a1-2)Gal(b1-4)[Fuc(a1-3)]GlcNAc(b1-2)[Fuc(a1-2)Gal(b1-4)[Fuc(a1-3)]GlcNAc(b1-4)]Man(a1-3)[Fuc(a1-2)Gal(b1-4)[Fuc(a1-3)]GlcNAc(b1-2)Man(a1-6)]Man(b1-4)GlcNAc(b1-4)GlcNAc
In short: as §1

[25] = biological target: Fuc(a1-2)Gal(b1-4)[Fuc(a1-3)]GlcNAc(b1-3)Gal(b1-4)[Fuc(a1-3)]GlcNAc(b1-3)Gal(b1-4)[Fuc(a1-3)]GlcNAc
In short: as §1

[26] = biological target: Fuc(a1-2)Gal(b1-4)[Fuc(a1-3)]GlcNAc(b1-3)GalNAc
In short: as §1

[27] = biological target: Fuc(a1-2)[Gal(a1-3)]Gal(b1-4)[Fuc(a1-3)]Glc
In short: as §1

[28] = biological target: Fuc(a1-2)[Gal(a1-4)]Gal(b1-4)GlcNAc
In short: as §1

[29] = biological target: Fuc(a1-2)[GalNAc(a1-3)]Gal
In short: as §1

[30] = biological target: Fuc(a1-2)[GalNAc(a1-3)]Gal(b1-4)Glc
In short: as §1

[31] = biological target: Fuc(a1-2)[GalNAc(a1-3)]Gal(b1-4)[Fuc(a1-3)]GlcNAc
In short: as §1

[32] = biological target: Fuc(a1-3)[Gal3S(b1-4)]GlcNAc6S
In short: as §1

Gal(a1-3)Gal(b1-4)Glc = biological target: Gal(a1-3)Gal(b1-4)Glc
In short: as §1

[33] = biological target: Gal(a1-4)Gal(b1-4)GlcNAc(b1-3)Gal(b1-4)Glc
In short: as §1

[34] = biological target: Gal(b1-3)GalNAc(a1-3)[Fuc(a1-2)]Gal(b1-4)Glc
In short: as §1

[35] = biological target: Gal(b1-3)GlcNAc(b1-2)Man(a1-3)[GlcNAc(b1-4)][Gal(b1-3)GlcNAc(b1-2)Man(a1-6)]Man(b1-4)GlcNAc(b1-4)GlcNAc
In short: as §1

[36] = biological target: Gal(b1-4)GalNAc(b1-3)[Fuc(a1-2)]Gal(b1-4)GlcNAc
In short: as §1

[37] = biological target: Gal(b1-4)GlcNAc(b1-2)Man(a1-3)Man(b1-4)GlcNAc(b1-4)GlcNAc
In short: as §1

Gal(b1-4)GlcNAc6P = biological target: Gal(b1-4)GlcNAc6P
In short: as §1

Gal(b1-6)Gal = biological target: Gal(b1-6)Gal
In short: as §1

Gal3S(b1-4)Glc = biological target: Gal3S(b1-4)Glc
In short: as §1

[38] = biological target: Gal3S(b1-4)[Fuc(a1-3)]Glc6S
In short: as §1

Gal6S(b1-4)GlcNAc6S = biological target: Gal6S(b1-4)GlcNAc6S
In short: as §1

GalNAc(b1-4)Gal(b1-4)Glc = biological target: GalNAc(b1-4)Gal(b1-4)Glc
In short: as §1

GalNAc6S(b1-4)GlcNAc = biological target: GalNAc6S(b1-4)GlcNAc
In short: as §1

[39] = biological target: GlcNAc(a1-4)Gal(b1-4)GlcNAc(b1-3)Gal(b1-4)[Fuc(a1-3)]GlcNAc(b1-3)Gal(b1-4)[Fuc(a1-3)]GlcNAc
In short: as §1

[40] = biological target: GlcNAc(b1-3)[GlcNAc(b1-4)][GlcNAc(b1-6)]GlcNAc
In short: as §1

[41] = biological target: Man(a1-2)Man(a1-2)Man(a1-6)[Man(a1-3)]Man
In short: as §1

[42] = biological target: Neu5Ac(a2-3)Gal(b1-3)GlcNAc6S
In short: as §1

B1: SAOUHSC 00176 (Staphylococcus aureus) (protein)
chain: MSKILKCITLAVVMLLIVTACGPNRSKEDIDKALNKDNSKDKPNQLTMWVDGDKQMAFYKKITDQYTKKTGIKVKLVNIGQNDQLENISLDAPAGKGPDIFFLAHDNTGSAYLQGLAAEIKLSKDELKGFNKQALKAMNYDNKQLALPAIVETTALFYNKKLVKNAPQTLEEVEANAAKLTDSKKKQYGMLFDAKNFYFNYPFLFGNDDYIFKKNGSEYDIHQLGLNSKHVVKNAERLQKWYDKGYLPKAATHDVMIGLFKEGKVGQFVTGPWNINEYQETFGKDLGVTTLPTDGGKPMKPFLGVRGWYLSEYSKHKYWAKDLMLYITSKDTLQKYTDEMSEITGRVDVKSSNPNLKVFEKQARHAEPMPNIPEMRQVWEPMGNASIFISNGKNPKQALDEATNDITQNIKILHPSQNDKKGD
[1]
  glycan array binding signal (z-score): -0.149
[2]
  glycan array binding signal (z-score): -0.124
Kdn(a2-3)Gal(b1-3)GalNAc
  glycan array binding signal (z-score): -0.129
Kdn(a2-3)Gal(b1-4)GlcNAc
  glycan array binding signal (z-score): -0.143
[3]
  glycan array binding signal (z-score): -0.172
Neu5Ac(a2-3)Gal
  glycan array binding signal (z-score): -0.179
[4]
  glycan array binding signal (z-score): 1.08
[5]
  glycan array binding signal (z-score): -0.055
[6]
  glycan array binding signal (z-score): -0.157
[7]
  glycan array binding signal (z-score): 0.473
[8]
  glycan array binding signal (z-score): -0.073
[9]
  glycan array binding signal (z-score): -0.09
[10]
  glycan array binding signal (z-score): 0.002
[11]
  glycan array binding signal (z-score): -0.015
[12]
  glycan array binding signal (z-score): -0.027
[13]
  glycan array binding signal (z-score): -0.132
[14]
  glycan array binding signal (z-score): -0.141
[15]
  glycan array binding signal (z-score): -0.148
[16]
  glycan array binding signal (z-score): -0.114
[17]
  glycan array binding signal (z-score): -0.079
[18]
  glycan array binding signal (z-score): 0.358
[19]
  glycan array binding signal (z-score): 2.56
Neu5Ac(a2-8)Neu5Ac
  glycan array binding signal (z-score): -0.022
[20]
  glycan array binding signal (z-score): -0.055

B2: OrfX (Escherichia coli), Q9X4B6_ECOLX (protein)
chain: MIKIARIAVTLGLLSSLGAQAYAAGLVVNDNDLRNDLAWLSDRGVIHLSLSTWPLSQEEIARALKKAKPSYSSEQVVLARINQRLSALKADFRVTGYTSTDQPGTPQGFGQTQPADNSLGLAFNNSGEWWDVHLQGNVEGGERISNGSRFNANGAYGAVKFWNQWLSFGQVPQWWGPGYEGSLIRGDAMRPMTGFLMQRAEQAAPETWWLRWVGPWQYQISASQMNQYTAVPHAKIIGGRFTFTPFQSLELGASRIMQWGGEGRPQSFSSFWDGFTGHDNTGTDNEPGNQLAGFDFKFKLEPTLGWPVSFYGQMVGEDESGYLPSANMFLGGVEGHHGWGKDTVNWYVEAHDTRTNMSRTNYSYTHHIYKDGYYQQGYPLGDAMGGDGQLIAGKVELITEDNQRWSTRLVYAKVNPENQSINKAFPHADTLKGLQLGWSGDVYQSVRLNTSLWYTNANNSDSDDVGASAGIEIPFSL
[21]
  glycan array binding signal (z-score): -0.191
[22]
  glycan array binding signal (z-score): 0.429
[23]
  glycan array binding signal (z-score): 0.202
[24]
  glycan array binding signal (z-score): -0.108
[25]
  glycan array binding signal (z-score): -0.02
[26]
  glycan array binding signal (z-score): 4.3
[27]
  glycan array binding signal (z-score): -0.132
[28]
  glycan array binding signal (z-score): -0.32
[29]
  glycan array binding signal (z-score): -0.116
[30]
  glycan array binding signal (z-score): -0.196
[31]
  glycan array binding signal (z-score): 0.042
[32]
  glycan array binding signal (z-score): 2.97
Gal(a1-3)Gal(b1-4)Glc
  glycan array binding signal (z-score): -0.261
[33]
  glycan array binding signal (z-score): -0.181
[34]
  glycan array binding signal (z-score): -0.182
[35]
  glycan array binding signal (z-score): 0.214
[36]
  glycan array binding signal (z-score): -0.145
[37]
  glycan array binding signal (z-score): -0.266
Gal(b1-4)GlcNAc6P
  glycan array binding signal (z-score): 0.611
Gal(b1-6)Gal
  glycan array binding signal (z-score): 0.048
Gal3S(b1-4)Glc
  glycan array binding signal (z-score): 0.076
[38]
  glycan array binding signal (z-score): 2.79
Gal6S(b1-4)GlcNAc6S
  glycan array binding signal (z-score): 2.74
GalNAc(b1-4)Gal(b1-4)Glc
  glycan array binding signal (z-score): 0.667
GalNAc6S(b1-4)GlcNAc
  glycan array binding signal (z-score): -0.318
[39]
  glycan array binding signal (z-score): 10.6
[40]
  glycan array binding signal (z-score): 11.2
[41]
  glycan array binding signal (z-score): -0.231
[5]
  glycan array binding signal (z-score): -0.096
[42]
  glycan array binding signal (z-score): -0.301

— the supplement of paper PMC8728848
